Growth inhibition data for 19 molecules are collected here from PubChem BioAssay (NCI).

Assay [1] is described as follows: NCI Yeast Anticancer Drug Screen. Data for the rad50 strain (AID 155).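 Further: 0% = growth of vehicle-only cultures of the same strain.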 To be noted: S. cerevisiae rad50 strain growth inhibition; at 50.0 µM; stronger effect = higher value. In short, it runs like this:
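Vehicle-treated cultures provide the reference for the growth inhibition reported for compound-exposed, repair-deficient yeast.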

Assay [2] in a line: NCI Yeast Anticancer Drug Screen. Data for the mec2-1 strain (AID 157). To be noted: S. cerevisiae mec2-1 strain, at 50.0 µM, stronger effect = higher value. In short, it runs like this: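 Using mec2-1 yeast: add compound, measure growth, express inhibition versus vehicle-treated cultures.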
A short description of assay [3]: NCI Yeast Anticancer Drug Screen. Data for the sgs1 mgt1 strain (AID 161).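 Further: 0% = growth of cultures given vehicle only.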 Particulars: S. cerevisiae sgs1 mgt1 strain, at 50.0 µM, stronger effect = higher value. In a few lines: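 Yeast cells carrying a defined DNA-repair defect were exposed to test compounds. Growth inhibition was measured relative to vehicle-treated controls.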
Assay [4] can be described thus: NCI Yeast Anticancer Drug Screen. Data for the cln2 rad14 strain (AID 165).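 Further: 0% = growth equal to vehicle treated cultures.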 Particulars: S. cerevisiae cln2 rad14 strain, at 50.0 µM, stronger effect = higher value. In short, it runs like this:
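Yeast strain cln2 rad14, bearing defects in cell cycle control and DNA repair, serves as the test system; values reflect growth inhibition compared with vehicle.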

Assay [5] can be described thus: NCI Yeast Anticancer Drug Screen. Data for the bub3 strain (AID 167). To be noted: S. cerevisiae bub3 mutant strain, at 50.0 µM, stronger effect = higher value. In short, it runs like this:
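Mutant yeast screening strain plus compound; vehicle-treated cultures serve as the 0% inhibition reference.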

Assay [6] can be described thus: NCI Yeast Anticancer Drug Screen. Data for the mlh1 rad18 strain (AID 175). To be noted: S. cerevisiae mlh1 rad18 strain growth inhibition; at 50.0 µM; stronger effect = higher value. In a few lines:
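Steps: expose repair-defective yeast to compound; measure growth; express inhibition against vehicle-treated controls.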

Where “and” joins values, the source holds several entries; their conditions need not be identical. Identical values can stand only once. Compounds without any hit were thinned out: in the full panel of roughly 79,000, 15% have a hit. More than one record can exist for a structure, and the calls need not agree. Calls of active or inactive are those of the source. No stated cut-off is given here; in the data, active means growth inhibition above about 70%; inactive means the rest.

With `[Fe+5].[O-][Cl+3]([O-])([O-])O.[O-]c1ccccc1C=NCCN1CC1.[O-]c1ccccc1C=NCCN1CC1`, the growth inhibition is 1.8% (inactive) in assay [1]; 16% (inactive) in assay [2]; 30.1% (inactive) in assay [3]; 0.3% (inactive) in assay [4]; 37% (inactive) in assay [5]; 22.2% (inactive) in assay [6].

Take `c1ccc2c(c1)ccc1[s+]cccc12`: the growth inhibition in assay [1] is 69.4% (inactive); in assay [2], 23.2% (inactive); in assay [3] it was 35.7% (inactive); in assay [4], 25.4% (inactive); in assay [5], 16.1% (inactive); in assay [6] it was 76% (active).

Turning to `CC(Br)([N+](=O)[O-])[N+](=O)[O-]`, the growth inhibition in assay [1] is 14.6% (inactive); in assay [2], 25.8% (inactive); in assay [3] it was 13.9% (inactive); in assay [4], 39.6% (inactive); in assay [5], 5.4% (inactive); in assay [6], 2.8% (inactive).

As for `CCC(Br)C(N)=O` (centres undefined), the growth inhibition was -9.25% (inactive) in assay [1]; 3.2% (inactive) in assay [2]; -6.9% (inactive) in assay [3]; -59.5% (inactive) in assay [4]; -4.25% (inactive) in assay [5]; -1% (inactive) in assay [6].

With `CN(c1ccccc1)[N+](=O)[O-]`, the growth inhibition in assay [1] was -9.45% (inactive); in assay [2], -12.2% (inactive); in assay [3] it was -14.2% (inactive); in assay [4] it was -5.1% (inactive); in assay [5], -7.8% (inactive); in assay [6] it was -5.3% (inactive).

With `COc1ccc2nc3ccccc3c(NCCCCCCN(CCCl)CCCl)c2c1`, the growth inhibition in assay [1] was 88.2% (active); in assay [2] it was 79.1% (active); in assay [3] it was 80.8% (active); in assay [4] it was 86.3% (active); in assay [5] it was 48.4% (inactive); in assay [6], 82.9% (active).

`CCCN(CCC)CC(O)c1ccc2c3c(cccc13)CC2` (centres undefined): the growth inhibition in assay [1] was 21.9% (inactive); in assay [2], -5.9% (inactive); in assay [3], 19.2% (inactive); in assay [4], -10.1% (inactive); in assay [5] it was -4.6% (inactive); in assay [6], 16.4% (inactive).

For `CCOP(=O)(CN(CCO)CCO)OCC`, the growth inhibition in assay [1] was -5.85% (inactive); in assay [2], 12% (inactive); in assay [3], 11.4% (inactive); in assay [4], 0% (inactive); in assay [5], -6.5% (inactive); in assay [6], 4.25% (inactive).

In the case of `CC1CC(C)(O)CC(C(O)CC2CC(=O)NC(=O)C2)C1=O` (centres undefined), the growth inhibition in assay [1] was 55.9% (inactive); in assay [2] it was 51% (inactive); in assay [3], 48.2% (inactive); in assay [4], 56.1% (inactive); in assay [5] it was 67% (inactive); in assay [6], 68.2% (inactive).

Turning to `CN1CCC23CC=CCC2C1Cc1ccc([N+](=O)[O-])cc13` (centres undefined), the growth inhibition in assay [1] is -4.15% (inactive); in assay [2], 11.3% (inactive); in assay [3] it was 7.25% (inactive); in assay [4], -3.15% (inactive); in assay [5] it was 2.4% (inactive); in assay [6] it was 35% (inactive).

For `[Cl][Sn]([Cl])([c]1ccccc1)[c]1ccccc1`, the growth inhibition was 0.95% (inactive) and 97.1% (active) in assay [1]; 29.9% (inactive) and 96.2% (active) in assay [2]; 41.5% (inactive) and 95.1% (active) in assay [3]; -35.4% (inactive) and 95.2% (active) in assay [4]; 48.4% (inactive) and 95.8% (active) in assay [5]; 51% (inactive) and 97.2% (active) in assay [6].

For `COc1ccc2c(c1OC)CC(N)C2O` (centres undefined), the growth inhibition is 9% (inactive) in assay [1]; 3.55% (inactive) in assay [2]; 7.8% (inactive) in assay [3]; 4.3% (inactive) in assay [4]; 15.2% (inactive) in assay [5]; 3.25% (inactive) in assay [6].

As to `OC[P+](CO)(CO)CO`, the growth inhibition in assay [1] was -2.8% (inactive); in assay [2], 1.05% (inactive); in assay [3] it was -8.15% (inactive); in assay [4], -24.9% (inactive); in assay [5] it was 14.7% (inactive); in assay [6], -5.9% (inactive).

With `O=[P+](O)O[P+](=O)O.O=[P+](O)O[P+](=O)O.O=[P+](O)O[P+](=O)O.O=[P+](O)O[P+](=O)O.[Cl][Pt].[Cl][Pt]`, the growth inhibition was -2.05% (inactive) in assay [1]; 27.8% (inactive) in assay [2]; 26.2% (inactive) in assay [3]; -32.5% (inactive) in assay [4]; 18.1% (inactive) in assay [5]; 12.9% (inactive) in assay [6].

As to `COc1ccc(NC2Oc3cc4c(cc3C(c3cc(OC)c(OC)c(OC)c3)C2C)OCO4)cc1` (centres undefined), the growth inhibition is -1.25% (inactive) in assay [1]; 18.9% (inactive) in assay [2]; 25.3% (inactive) in assay [3]; -13.2% (inactive) in assay [4]; 17.1% (inactive) in assay [5]; 12% (inactive) in assay [6].

Consider `Nc1cc(S(=O)(=O)F)ccc1Cl`, for which the growth inhibition in assay [1] is 26.3% (inactive); in assay [2], 6.1% (inactive); in assay [3], 20.1% (inactive); in assay [4], 35.5% (inactive); in assay [5], 22.9% (inactive); in assay [6] it was 23.6% (inactive).

Take `O=[As](O)(O)c1ccc(F)cc1`: the growth inhibition in assay [1] was 3.45% (inactive); in assay [2] it was 9.8% (inactive); in assay [3], -4.35% (inactive); in assay [4], 14.6% (inactive); in assay [5], 9.3% (inactive); in assay [6] it was 2.95% (inactive).

As to `C[N+](C)(C)CC1CCC(C[N+](C)(C)C)C1=NO` (centres undefined), the growth inhibition in assay [1] is -16.3% (inactive); in assay [2] it was 11.1% (inactive); in assay [3], 4.2% (inactive); in assay [4], 13.2% (inactive); in assay [5], 9.75% (inactive); in assay [6], -15.5% (inactive).

Take `OC(COc1cccc2ccccc12)CN(CCCl)CCCl` (centres undefined): the growth inhibition is 6.85% (inactive) in assay [1]; -12.5% (inactive) in assay [2]; -5.6% (inactive) in assay [3]; 4.05% (inactive) in assay [4]; 8.55% (inactive) in assay [5]; -30.1% (inactive) in assay [6].
